Results: PubChem BioAssay AID1159580 (chemical genetic matrix, 2015)
Among all 5,500 compounds or so, about 2,000 (36%) were called active. Inconclusive results (about 18%) are left out. No stated cut-off is given here; in the data, active means normalized growth mostly below about 0.91 (no sharp cut-off); inconclusive means no clear call, values can overlap the other calls; inactive means mostly above about 0.92. The list shows a part of the results.

Assay: chemical genetic growth profiling, strain panel (AID 1159580);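 further: tested at 20 µM; growth read once vehicle control cultures reached saturation at 30 °C; 1 = growth at the plate median or of vehicle wells; lower values mean less growth of the strain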
Conditions: growth OD
[1] = S. cerevisiae deletion strains, locus YAL013W, strain DEP1, hits give low values
[2] = S. cerevisiae deletion strains, locus YBR229C, strain ROT2, hits give low values
[3] = S. cerevisiae deletion strains, locus YDL101C, strain DUN1, hits give low values
[4] = S. cerevisiae deletion strains, locus YDL134C, strain PPH21, hits give low values
[5] = S. cerevisiae deletion strains, locus YDR150W, strain NUM1, hits give low values
[6] = S. cerevisiae deletion strains, locus YEL061C, strain CIN8, hits give low values
[7] = S. cerevisiae deletion strains, locus YGR078C, strain PAC10, hits give low values
[8] = S. cerevisiae deletion strains, locus YHR030C, strain SLT2, hits give low values
[9] = S. cerevisiae deletion strains, locus YJR043C, strain POL32, hits give low values
[10] = S. cerevisiae deletion strains, locus YJR075W, strain HOC1, hits give low values
[11] = S. cerevisiae deletion strains, locus YLR039C, strain RIC1, hits give low values
[12] = S. cerevisiae deletion strains, locus YLR262C, strain YPT6, hits give low values
[13] = S. cerevisiae deletion strains, locus YMR263W, strain SAP30, hits give low values
[14] = S. cerevisiae deletion strains, locus YNL153C, strain GIM3, hits give low values
[15] = S. cerevisiae deletion strains, locus YNL322C, strain KRE1, hits give low values
[16] = S. cerevisiae deletion strains, locus YOL006C, strain TOP1, hits give low values
[17] = S. cerevisiae deletion strains, locus YPL055C, strain LGE1, hits give low values
[18] = S. cerevisiae deletion strains, locus YPL241C, strain CIN2, hits give low values

Measured: normalized growth

CC1CCN(C(=O)CC#N)CC1
inactive: [1] 1 | [2] 1 | [3] 1.02 | [4] 0.986 | [5] 1.02 | [6] 1.03 | [7] 1 | [8] 1.06 | S. cerevisiae deletion strains, locus YHR087W, strain rtc3, hits give low values 1.02 | S. cerevisiae deletion strains, locus YJL187C, strain SWE1, hits give low values 0.981 | [9] 0.999 | [10] 1.01 | [11] 1.08 | S. cerevisiae deletion strains, locus YLR058C, strain SHM2 (second series), hits give low values 0.995 | S. cerevisiae deletion strains, locus YLR085C, strain ARP6, hits give low values 1.01 | [12] 1.1 | S. cerevisiae deletion strains, locus YML094W, strain GIM5, hits give low values 0.991 | S. cerevisiae deletion strains, locus YMR219W, strain ESC1, hits give low values 1 | [13] 0.985 | [14] 1.01 | S. cerevisiae deletion strains, locus YNL298W, strain CLA4 (second series), hits give low values 0.957 | [15] 0.992 | S. cerevisiae deletion strains, locus YNR030W, strain Alg12, hits give low values 0.981 | [16] 1.01 | [17] 0.979 | [18] 0.996 | S. cerevisiae deletion strains, locus YPR135W, strain CTF4, hits give low values 1.02

Cc1ccc2cc3c(ccc4ccccc43)c3c2c1CC3
inactive: [1] 0.998 | S. cerevisiae deletion strains, locus YBR021W, strain FUR4, hits give low values 0.988 | [2] 0.982 | S. cerevisiae deletion strains, locus YCL029C, strain bik1, hits give low values 0.954 | S. cerevisiae deletion strains, locus YDL035C, strain GPR1, hits give low values 0.916 | S. cerevisiae deletion strains, locus YDL074C, strain BRE1, hits give low values 0.963 | [3] 0.973 | [4] 0.997 | S. cerevisiae deletion strains, locus YDL185W, strain tfp1, hits give low values 0.99 | S. cerevisiae deletion strains, locus YDR101C, strain arx1, hits give low values 0.96 | [5] 1 | S. cerevisiae deletion strains, locus YDR388W, hits give low values 0.96 | [6] 0.994 | S. cerevisiae deletion strains, locus YER110C, hits give low values 0.952 | S. cerevisiae deletion strains, locus YER155C, strain BEM2, hits give low values 0.997 | S. cerevisiae deletion strains, locus YER167W, strain BCK2, hits give low values 0.917 | S. cerevisiae deletion strains, locus YGL078C, strain dbp3, hits give low values 1 | S. cerevisiae deletion strains, locus YGL248W, strain PDE1, hits give low values 0.981 | [7] 0.957 | S. cerevisiae deletion strains, locus YGR135W, strain pre9, hits give low values 0.924 | S. cerevisiae deletion strains, locus YGR229C, strain SMI1, hits give low values 0.841 | S. cerevisiae deletion strains, locus YGR252W, strain gcn5, hits give low values 0.922 | S. cerevisiae deletion strains, locus YHR079C, strain IRE1 (second series), hits give low values 0.954 | S. cerevisiae deletion strains, locus YHR094C, strain hxt1, hits give low values 0.981 | S. cerevisiae deletion strains, locus YHR129C, strain ARP1, hits give low values 0.983 | S. cerevisiae deletion strains, locus YHR200W, strain rpn10, hits give low values 0.933 | S. cerevisiae deletion strains, locus YIL066C, strain RNR3, hits give low values 0.949 | S. cerevisiae deletion strains, locus YIL073C, strain SPO22, hits give low values 0.906 | S. cerevisiae deletion strains, locus YIL125W, strain kgd1, hits give low values 0.941 | S. cerevisiae deletion strains, locus YIR030C, strain dcg1, hits give low values 0.961 | S. cerevisiae deletion strains, locus YJL095W, strain BCK1, hits give low values 0.828 | S. cerevisiae deletion strains, locus YJL134W, strain LCB3, hits give low values 0.99 | S. cerevisiae deletion strains, locus YJL168C, strain set2, hits give low values 0.967 | S. cerevisiae deletion strains, locus YJL187C, strain SWE1 (second series), hits give low values 0.99 | [9] 0.993 | [10] 0.904 | S. cerevisiae deletion strains, locus YKL009W, strain mrt4, hits give low values 0.999 | S. cerevisiae deletion strains, locus YKL068W, hits give low values 0.997 | S. cerevisiae deletion strains, locus YKL085W, strain MDH1 (second series), hits give low values 0.999 | S. cerevisiae deletion strains, locus YKL085W, strain MDH1, hits give low values 0.999 | S. cerevisiae deletion strains, locus YKL190W, strain CNB1, hits give low values 0.958 | S. cerevisiae deletion strains, locus YLR058C, strain SHM2, hits give low values 0.981 | S. cerevisiae deletion strains, locus YLR102C, strain apc9, hits give low values 0.983 | S. cerevisiae deletion strains, locus YLR330W, strain CHS5, hits give low values 0.986 | S. cerevisiae deletion strains, locus YLR342W, strain FKS1 (second series), hits give low values 0.91 | S. cerevisiae deletion strains, locus YLR371W, strain rom2, hits give low values 0.974 | S. cerevisiae deletion strains, locus YML016C, strain PPZ1, hits give low values 0.987 | S. cerevisiae deletion strains, locus YML032C, strain rad52, hits give low values 0.908 | S. cerevisiae deletion strains, locus YML124C, strain tub3, hits give low values 0.98 | S. cerevisiae deletion strains, locus YMR078C, strain ctf18, hits give low values 0.959 | [13] 0.986 | S. cerevisiae deletion strains, locus YMR307W, strain GAS1, hits give low values 0.711 | S. cerevisiae deletion strains, locus YNL067W, strain RPL9B, hits give low values 0.985 | S. cerevisiae deletion strains, locus YNL128W, strain TEP1, hits give low values 0.931 | [14] 1.03 | S. cerevisiae deletion strains, locus YNL233W, strain BNI4, hits give low values 0.933 | S. cerevisiae deletion strains, locus YNL250W, strain rad50, hits give low values 0.966 | S. cerevisiae deletion strains, locus YNL271C, strain bni1, hits give low values 0.959 | S. cerevisiae deletion strains, locus YNL298W, strain CLA4, hits give low values 0.949 | [15] 0.998 | S. cerevisiae deletion strains, locus YNR052C, strain pop2, hits give low values 0.951 | [16] 0.937 | S. cerevisiae deletion strains, locus YOL012C, strain htz1 0.778 | S. cerevisiae deletion strains, locus YOR061W, strain CKA2, hits give low values 0.98 | S. cerevisiae deletion strains, locus YOR069W, strain VPS5, hits give low values 0.988 | S. cerevisiae deletion strains, locus YOR136W, strain idh2, hits give low values 0.927 | S. cerevisiae deletion strains, locus YOR144C, strain elg1, hits give low values 0.963 | S. cerevisiae deletion strains, locus YOR316C, strain cot1, hits give low values 0.981 | [17] 0.931 | [18] 1 | S. cerevisiae deletion strains, locus YPR119W, strain clb2, hits give low values 0.976 | S. cerevisiae deletion strains, locus YPR141C, strain kar3, hits give low values 0.983 | S. cerevisiae deletion strains, locus YPR163C, strain tif3, hits give low values 0.916 | S. cerevisiae deletion strains, locus YPR167C, strain met16, hits give low values 0.968 | S. cerevisiae deletion strains, strain wtn01, hits give low values 0.928 | S. cerevisiae strains, strain wild type, hits give low values 0.97
active: S. cerevisiae deletion strains, locus YDL192W, strain arf1, hits give low values 0.795 | S. cerevisiae deletion strains, locus YDR162C, strain NBP2, hits give low values 0.626 | S. cerevisiae deletion strains, locus YDR318W, strain mcm21, hits give low values 0.884 | S. cerevisiae deletion strains, locus YDR502C, strain sam2, hits give low values 0.868 | S. cerevisiae deletion strains, locus YGL086W, strain mad1, hits give low values 0.894 | [8] 0.837 | S. cerevisiae deletion strains, locus YKR001C, strain vps1, hits give low values 0.685 | [11] 0.64 | [12] 0.568 | S. cerevisiae deletion strains, locus YLR268W, strain sec22, hits give low values 0.838 | S. cerevisiae deletion strains, locus YLR418C, strain cdc73, hits give low values 0.532 | S. cerevisiae deletion strains, locus YMR223W, strain ubp8, hits give low values 0.844 | S. cerevisiae deletion strains, locus YNL307C, strain MCK1, hits give low values 0.591 | S. cerevisiae deletion strains, locus YOL147C, strain pex11, hits give low values 0.896 | S. cerevisiae deletion strains, locus YOR184W, strain ser1, hits give low values 0.559
